Compound activity deposited in PubChem by National Center for Advancing Translational Sciences (NCATS).
POLB inh: DNA polymerase beta (human) inhibition | AID 485314 | Pol beta primer extension/strand displacement, fluorescence kinetic | 340,000 tested, 1.3% active | Potency, µM (doses to about 114 µM), for inactives: at the top dose activity change, negative = inhibition, actives largely listed as inhibitors; also: potency is read from the fitted curve at half-maximal effect; % is scaled to controls: 0 for no effect and ±100 for the full control effect
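10 nM enzyme + cpd, 15 min RT; start with substrate 50 nM final; read 0 min and after 10 min RT. Corrected, normalized data; 4-parameter Hill curve fit.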
Pol eta inh-1: blocks human DNA polymerase eta activity; recombinant Pol eta, fluorescent DNA replication assay; 390,000 tested, 1.2% active; Potency, µM (series often up to 114 µM), without a hit: top-dose activity change, negative = inhibition, actives largely listed as inhibitors; AID 588591; also: potency is read from the fitted curve at half-maximal effect; % is scaled to controls: 0 for no effect and ±100 for the full control effect
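Pol eta at 10 nM preincubated with compounds 15 min at room temperature; reaction started with fluorescent substrate (50 nM final) and read kinetically at 0 and 10 min.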
PI5P4Ka inh: blocks human PI5P4K alpha kinase activity | 330,000 tested, 1.2% active | max response, % | PI5P4Kalpha enzyme, ADP-Glo luminescence, 60 min; hits give low values; active = max response of -50% or lower; inconclusive = between -30% and -50%; inactive = -30% or higher; also: value at the top dose of about 77 µM; % is scaled to controls: 0 for no effect and ±100 for the full control effect
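ADP-Glo luminescence end-point after a 60 min room-temperature kinase reaction. PI5P4Kalpha and substrate in HEPES pH 7.4 buffer with EGTA, 0.1% CHAPS and 5% DMSO; ATP at 5 microM final.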
POLI inh: DNA polymerase iota (human) inhibition. Q9UNA4. Pol iota fluorescent replication assay, 10 min. Potency, µM (top dose mostly 115 µM), for the others: top-dose activity, negative = inhibition, most hits filed as inhibitors. 390,000 tested, 1% active. AID 588590; also: potency is read from the fitted curve at half-maximal effect
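Fluorescent replication assay read twice, at 0 min and 10 min after adding 50 nM (final) substrate. Enzyme (10 nM) and compounds were first incubated 15 min at room temperature; enzyme-free buffer wells were negative controls.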
WRN helicase inh: WRN helicase (human) inhibition | WRN helicase unwinding, fluorescent forked duplex, kinetic | Potency, µM (highest dose often 114 µM), for the others: top-dose activity change, negative = inhibition, hits mostly inhibitors | 360,000 tested, 0.46% active; also: potency is read from the fitted curve at half-maximal effect; % is scaled to controls: 0 for no effect and ±100 for the full control effect; nearly all actives have a fitted effect of over 55% in size
Target sequence (Q14191 whole entry, looked up): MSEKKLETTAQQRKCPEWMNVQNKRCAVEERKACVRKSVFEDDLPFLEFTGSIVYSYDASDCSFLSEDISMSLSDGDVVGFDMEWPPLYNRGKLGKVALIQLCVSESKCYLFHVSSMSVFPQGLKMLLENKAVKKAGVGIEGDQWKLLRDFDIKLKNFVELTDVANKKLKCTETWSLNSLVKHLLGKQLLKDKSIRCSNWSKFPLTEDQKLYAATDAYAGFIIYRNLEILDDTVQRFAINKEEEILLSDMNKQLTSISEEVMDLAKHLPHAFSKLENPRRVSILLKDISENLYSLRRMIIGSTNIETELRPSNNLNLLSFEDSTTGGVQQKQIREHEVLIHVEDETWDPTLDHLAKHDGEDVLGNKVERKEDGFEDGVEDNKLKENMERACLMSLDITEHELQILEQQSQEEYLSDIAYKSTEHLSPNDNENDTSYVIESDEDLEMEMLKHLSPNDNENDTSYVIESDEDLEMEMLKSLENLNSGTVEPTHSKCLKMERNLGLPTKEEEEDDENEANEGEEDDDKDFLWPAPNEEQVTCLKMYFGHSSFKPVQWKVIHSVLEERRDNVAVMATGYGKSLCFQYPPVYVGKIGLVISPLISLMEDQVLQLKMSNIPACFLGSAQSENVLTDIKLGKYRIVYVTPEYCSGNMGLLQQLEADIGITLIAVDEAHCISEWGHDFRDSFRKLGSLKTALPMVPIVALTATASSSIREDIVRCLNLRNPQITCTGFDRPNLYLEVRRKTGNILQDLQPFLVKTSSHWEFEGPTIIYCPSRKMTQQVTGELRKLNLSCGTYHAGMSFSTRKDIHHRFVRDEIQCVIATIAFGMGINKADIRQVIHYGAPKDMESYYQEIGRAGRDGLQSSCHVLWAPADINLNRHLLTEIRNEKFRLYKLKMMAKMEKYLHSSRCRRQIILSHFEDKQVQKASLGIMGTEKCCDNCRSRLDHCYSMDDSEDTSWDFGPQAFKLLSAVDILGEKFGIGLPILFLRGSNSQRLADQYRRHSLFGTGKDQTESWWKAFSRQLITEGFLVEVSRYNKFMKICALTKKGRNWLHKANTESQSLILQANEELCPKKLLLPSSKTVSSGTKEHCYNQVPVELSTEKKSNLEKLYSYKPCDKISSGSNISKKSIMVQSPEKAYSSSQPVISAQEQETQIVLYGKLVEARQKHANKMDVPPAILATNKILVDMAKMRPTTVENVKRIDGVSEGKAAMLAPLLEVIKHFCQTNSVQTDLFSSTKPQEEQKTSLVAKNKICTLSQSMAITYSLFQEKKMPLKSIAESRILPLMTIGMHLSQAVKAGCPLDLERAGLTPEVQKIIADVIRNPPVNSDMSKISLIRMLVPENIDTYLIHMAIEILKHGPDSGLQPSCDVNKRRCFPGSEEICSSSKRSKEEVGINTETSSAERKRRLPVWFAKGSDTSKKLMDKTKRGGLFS
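Enzyme (20 nM final) and test compound sit together 15 min at room temperature before substrate addition. Substrate is a single-forked duplex oligonucleotide (100 nM) labelled with fluorophore and quencher, with 2 mM ATP; helicase unwinding raises red fluorescence, read kinetically.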
Pol kappa inh-1: inhibitors of human DNA polymerase kappa; Q9UBT6; purified Pol kappa, fluorescent DNA synthesis assay, 10 min; Potency, µM (highest dose often 107 µM), without a hit: at the top dose activity, negative = inhibition, hits mostly inhibitors; 400,000 tested, 0.53% active; AID 588579; also: potency is read from the fitted curve at half-maximal effect; % is scaled to controls: 0 for no effect and ±100 for the full control effect
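Here, compound and 10 nM enzyme are combined for 15 min at room temperature; adding 50 nM substrate (final) starts DNA synthesis, tracked by fluorescence at 0 and 10 min against buffer-only wells.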
TbPGK inh: TbPGK inhibition, hit validation. shares compounds with Pol kappa inh-1. TbPGK coupled GAPDH assay, Kinase-Glo luminescence. Potency, µM (series often up to 57.5 µM), inactives show at the highest dose activity change, negative = inhibition, most hits filed as inhibitors. 500 tested, 79% active. AID 686980; also: potency is read from the fitted curve at half-maximal effect; % is scaled to controls: 0 for no effect and ±100 for the full control effect; nearly all actives have a fitted effect of over 65% in size
Pol iota confirm: Confirm cherry-picked inhibitors of human polymerase iota; shares compounds with Pol kappa inh-1; Pol iota primer extension, TAMRA/BHQ fluorescence; Potency, µM, hits mostly inhibitors; 1,500 tested, 77% active; AID 720496; also: potency is read from the fitted curve at half-maximal effect
GALK inh confirm: confirmation of human galactokinase (GALK) inhibitors | 150 tested, 70% active | shares compounds with Pol eta inh-1 | AID 2015 | Potency, µM (series often up to 115 µM), for the others: at the top dose activity, negative = inhibition, usual class: inhibitors | purified GALK, Kinase-Glo ATP depletion luminescence
GALK redox cs: redox cycling activity in phenol red-HRP assay; shares compounds with Pol eta inh-1; Phenol red-HRP H2O2 redox cycling, absorbance 600 nm; Potency, µM (top dose mostly 115 µM), for the others: at the top dose activity change, negative = H2O2 signal, usual class: inhibitors; 150 tested, 40% active; AID 2035
HEK293 tox: counter-screen for GALK inhibitors: HEK293 cell cytotoxicity | shares compounds with Pol eta inh-1 | HEK-293 viability, ATP luminescence (CellTiter-Glo), 24/48 h | Potency, µM (series often up to 46.1 µM), inactives show at the top dose activity change, negative = cytotoxicity, actives largely listed as inhibitors | 170 tested, 10% active | AID 2547; also: potency is read from the fitted curve at half-maximal effect; % is scaled to controls: 0 for no effect and ±100 for the full control effect
Pol kappa inh-2: Pol kappa (human) inhibition, cherry-pick confirmation; shares compounds with Pol eta inh-1; purified Pol-kappa, fluorescent strand-displacement substrate; Potency, µM, usual class: inhibitors; 920 tested, 76% active; AID 720501; also: potency is read from the fitted curve at half-maximal effect
Pol eta inh-2: confirmation of human DNA polymerase eta inhibitors; shares compounds with Pol eta inh-1; Pol eta primer extension, TAMRA/BHQ fluorescence, 10 min; Potency, µM, most hits filed as inhibitors; 2,600 tested, 64% active; AID 720502; also: potency is read from the fitted curve at half-maximal effect
The depositor's hits bear a star; u = inconclusive; x = no result given; [ ] = remark or other dose. Hits are enriched below; roughly 2.8% of the tested compounds scored in any of these assays. Unless noted, calls follow the shape of the dose curve; as a rule, active = well fitted curve in the direction sought with a large enough effect; inconclusive = small, poorly fitted or top-dose-only effect, or another doubt; inactive = no such curve, though single readings can be large; an effect the other way counts as inactive or inconclusive.

SMILES	POLB inh	Pol eta inh-1	PI5P4Ka inh	POLI inh	WRN helicase inh	Pol kappa inh-1	Pol iota confirm	Pol kappa inh-2	Pol eta inh-2	others
O=C(CCN1C(=O)/C(=C\C=C\c2ccccc2)SC1=S)Nc1ccc(C(=O)O)cc1	20µM*	28µM*	u	u	56µM*	u	27*	x	85*
C[C@]12CC[C@@H](O)C[C@@H]1CC[C@@H]1[C@@H]2CC[C@]2(C)C=CC[C@@H]12	x	x	x	x	x	4%[19.4 µM]	x	x	x
Cc1cc(C)n(Cc2ccc(C(=O)N/N=C/c3ccc(-c4ccc([N+](=O)[O-])cc4)o3)o2)n1	2µM*	6.3µM*	0	10µM*	32µM*	25µM*	17*	x	43*
Nc1ccccc1C(=O)NC(=O)Nc1ccc(Oc2ncc(Br)cn2)c(Cl)c1	x	1%	9	9%	-6%	-6%	x	x	x
O=[N+]([O-])c1ccccc1NC(=S)N/N=C/c1ccc(O)c(O)c1	3.5µM*	3.5µM*	-63*	8.9µM*	11µM*	20µM*	47*	x	21*
Cc1ccc(NC(=O)CN2C(=O)N/C(=C\c3cccn3-c3cccc(-c4nn[nH]n4)c3)C2=O)cc1	x	x	x	x	x	x	27*	21*	76*
COc1ccccc1NC(=O)c1cnc(SCC(=O)N2CCOCC2)n(C)c1=O	4%	u	x	12%	x	-4%[60.1 µM]	u	x	x
CCOC(=O)c1sc(NC(C)=O)nc1C	-19%	-8%	x	37%	-1%[57.1 µM]	-4%	x	x	x
O=c1[nH]c(/C=C/c2cccc3ccccc23)nc2ccccc12	3%	-14%	-11	83%	5%	-4%	x	x	x
O=C(CSc1nc(-c2ccc(F)cc2)nc2c1Cc1ccccc1O2)Nc1ccc(C(=O)O)cc1	4.5µM*	u	-28	1.4µM*	u	u	7.5*	7.5*	x	TbPGK inh=2.1µM*
N#C/C(=C/c1cccn1-c1cccc(C(=O)O)c1)c1ccc(Cl)cc1	8.9µM*	50µM*	-20	20µM*	-10%[11.6 µM]	u	75*	75*	u
O=C(NC(=S)N1CC=CCC1)c1ccccc1	x	-7%	2	x	-3%	x	x	x	x
S=c1ncc2n[nH]nc2[nH]1	x	x	x	-21%	x	0%	x	x	x
Cc1ccccc1N=C1NC(=O)/C(=C/c2cccn2-c2cccc(C(=O)O)c2)S1	10µM*	18µM*	-87*	20µM*	u	79µM*	42*	27*	27*
CC(C)CCNC(=O)c1ccc2c(c1)NC(=O)C(CS(=O)(=O)Cc1ccc(F)cc1)N2 (stereo unspecified)	3%	u	x	26%	x	4%	u	x	x
C/C(=N\OC(=O)c1ccc(C)cc1)c1sc(C)nc1C	-3%	-11%	2	2%	-26%[57.1 µM]	-5%	x	x	x
OC(c1ccccc1)(c1nc(-c2ccc(F)c(Cl)c2)cs1)C(F)(F)F (stereo unspecified)	x	x	0	x	-2%	x	x	x	x
COc1ccc(-c2ccc(/C=N/N3C(=O)C4C5C=CC(C6CC56)C4C3=O)o2)c([N+](=O)[O-])c1 (stereo unspecified)	u	u	-19	5%	-12%	-8%	x	x	x
COc1ccc(/C=C2\C(=O)NC(=S)N2C(=O)c2ccc(F)cc2)cc1	14µM*	25µM*	-63*	u	u	-5%	84*	67*	u
CC(=O)Nc1ccc(S(=O)(=O)N(C)CC(=O)OCC(=O)N2CCN(C(=O)c3ccco3)CC2)cc1	x	28µM*	-11	40µM*	-15%[11.6 µM]	u	u	x	76*
Cc1ccc(-c2nc3c4ccccc4[nH]c(=O)n3n2)cc1	-20%	u	x	26%	x	12%	u	x	u
O=C(NNC(=O)c1cc(-c2ccncc2)nc2ccccc12)c1ccccc1O	x	-9%	-9	u	-19%	-18%	38*	x	x
CCOC(=O)N1CCN(C(=O)c2cc(S(=O)(=O)N3CCc4ccccc43)ccc2OC)CC1	x	-17%	-2	36%	-11%	1%	x	x	x
CN(C)c1ccc(-c2nc3ccccn3c2/N=C/c2ccc(Br)cc2)cc1	-1%	-12%	-9	5%	u	-11%	x	x	x	TbPGK inh=u
O=C(Nc1ccccc1F)c1cc(-c2ccco2)nc2ccccc12	x	79µM*	u	u	u	-31%	u	x	85*
SMILES	POLB inh	Pol eta inh-1	PI5P4Ka inh	POLI inh	WRN helicase inh	Pol kappa inh-1	Pol iota confirm	Pol kappa inh-2	Pol eta inh-2	others
CCCCn1c(=O)n(-c2ccc(Br)cc2F)c(=O)c2c3c(sc21)CN(C(C)=O)CC3	19%	-5%	x	6%	x	8%	x	x	x
CC(OC(=O)/C(C#N)=C/c1ccc(N(C)C)cc1)C(=O)N(C)c1ccccc1 (stereo unspecified)	x	79µM*	-7	50µM*	56µM*	79µM*	24*	x	34*
Cc1c(CCC(=O)O)c(=O)oc2c(C)c3occ(-c4ccc(Br)cc4)c3cc12	43%	18µM*	-25	143%	63µM*	-5%	34*	x	u
COc1cc(/C=C(\C#N)c2nc3ccccc3[nH]2)ccc1OCc1ccc(F)cc1	11µM*	79µM*	x	u	x	-21%	67*	x	u
COc1ccc(C(=O)OCC(=O)Nc2ncc([N+](=O)[O-])s2)cc1OC	x	3.2µM*	-77*	u	50µM*	22µM*	19*	6.7*	u	TbPGK inh=18µM*
CCOc1ccc(NC(=O)C(C)C(Cc2ccc(C)cc2)C(=O)O)cc1 (stereo unspecified)	-7%	-2%	0	-23%	0%	-19%	x	x	x
CCCc1nc2ccccc2n1C(CCSC)C(=O)NC(C)(C)C (stereo unspecified)	x	x	2	x	3%	x	x	x	x
